# Screening results (PubChem)
# HSP90 inh: blocks HSP90-mediated luciferase refolding in reticulocyte lysate | Rabbit reticulocyte lysate, luciferase refolding luminescence, 3 h | inhibition, % at 5.6 µM | 290,000 compounds, 0.91% hits | AID 1789;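 active = inhibition above the screen-wide mean plus 3 SD, computed separately per campaign, cut at about 16% in these data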;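 also: 0% = DMSO wells and 100% = 60 µM geldanamycin wells; inhibitors lower the luminescence because luciferase stays unfolded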
# TWEAK Fn14 block: blocks TWEAK-Fn14 interaction in a reporter cell assay; AID 1159606; TWEAK-stimulated Fn14 reporter cells, luciferase luminescence, 8 h; 360,000 compounds, 2% hits; inhibition, % at 10 µM; in the data active = inhibition above about 50%
# LMP1 NFkB inh: reduces LMP1-driven NF-kappaB luciferase signal; 350,000 compounds, 0.69% hits; AID 504558; LMP1-induced NF-kappaB luciferase reporter cells, luminescence; inhibition, % at 12.5 µM; in the data active = inhibition above about 41%; inconclusive = no clear call, values can overlap the other calls;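 also: 0% = neutral control wells and 100% = reference inhibitor control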
# HSF1 inhib: HSF1 inhibition; NIH3T3-HGL HSE-luciferase, MG132-induced, luminescence 8 h; stronger effect = lower value; activity change, negative = inhibition, % at 7.5 µM (by protocol); 300,000 compounds, 0.77% hits; AID 2098;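 active = more than half of replicate wells show activity change below -50%, luminescence cut by over half; inconclusive = some wells, but at most half, below -50%; inactive = no replicate well below -50%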;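 also: luciferase reports HSF-1 transcriptional activity via heat shock element; 0% = median of DMSO wells and -100% = zero luminescence signal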
# HSF1 activator: increases HSF-1 driven luciferase reporter signal | NIH3T3-HGL HSF-1 luciferase reporter, MG132, 8 h; 100% = twice DMSO control signal | activation, % at 9 µM | 300,000 compounds, 1.7% hits | AID 504408;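 active = mean replicate activation of at least 50% with a set share of replicates each reaching 50%; inconclusive = only one of those two conditions met; inactive = mean below 50% and too few replicates reaching it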;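 also: 0% = median of the neutral control wells and 100% = twice that signal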
# TROY signal inh: blocks TROY-dependent signaling in reporter cells; Q293 LMP1-TROYcd NF-kB luciferase reporter, 4 h; inhibition, % at 10 µM; 360,000 compounds, 0.98% hits;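 active = compounds whose plate-normalised and pattern-corrected inhibition of the luciferase reporter signal at the single screening dose is 50% or more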
# The depositor's hits bear a star; ? = inconclusive; · = not tested or not shown. Sampled rows, rich in hits. Any-hit rate of the full collection: about 4.7%.
SMILES,HSP90 inh,TWEAK Fn14 block,LMP1 NFkB inh,HSF1 inhib,HSF1 activator,TROY signal inh
CCc1nc2ccc(C(=O)N3CCN(C(=O)c4ccco4)CC3)cn2c1N(C)C(=O)COc1ccccc1,·,6,·,·,·,-6
O=C1C2C3C=CC(CO)(O3)C2C(=O)N1c1ccc(-c2ccccc2)cc1 (stereo not given),0,·,·,35,47,·
O=C(NCc1ccco1)c1ccc2sc([C@@H]3O[C@H](CO)[C@H](O)[C@H](O)[C@H]3O)nc2c1,·,0,·,·,·,-4
O/C(=C\c1nc2ccccc2[nH]1)c1cccs1,0,-1,-25,50,60*,-44
COC(=O)c1c(-c2ccc(C)cc2)csc1NC(=O)Cc1ccc(OC)c(OC)c1,6,57*,6,9,21,42
O=C(NCCn1cc(SCc2ccccc2F)c2ccccc21)c1c(F)cccc1F,4,62*,-13,21,30,34
CN1CCN(c2ccc3c(c2)OC[C@@H](Cc2ccccc2)NS3(=O)=O)CC1,·,6,·,·,·,0
CCOC(=O)/C(C#N)=C/c1c[nH]c2ccccc12,3,-10,-6,38,38,-65
CN(C(=O)CSc1nncc2ccccc12)c1ccccc1,·,32,·,·,·,-14
CCC(C)(C)c1ccc(OCCCC[n+]2cccc(C)c2C)c(C(C)(C)CC)c1,8,52*,7,-5,-5,39
CC(/C=N/NC(=O)c1ccncc1)=C\c1ccccc1,-4,-22,7,1,13,-48
Cc1nc(SCC(=O)NCC2CCCO2)[nH]c(=O)c1C (stereo not given),·,-1,-4,-56*,-67,-1
Cc1ccc(OC(=O)c2ccc3nc(C)sc3c2)cc1,3,·,·,-62*,-67,·
COc1cccc(NC(=O)CSCc2nc3sc(C)c(C)c3c(=O)[nH]2)c1,·,-2,-21,·,·,2
COc1ccc(NC(=O)c2csc3c2CCCC3)cc1,2,-5,-37,34,53*,0
O=C(C[C@H]1C[C@@H]2c3cc(NC(=O)Nc4ccccc4F)ccc3O[C@@H]2[C@H](CO)O1)NCc1ccccn1,·,-25,5,·,·,15
O=C(Nc1nc2cc3c(cc2s1)OCCO3)c1cccc(N2C(=O)CCC2=O)c1,-4,19,28,12,2,-58
O=C(O)C(=O)Nc1ncn[nH]1,·,-6,0,·,·,1
CSc1c(C#N)c(N)nc2sc(C(=O)c3ccccc3)c(N)c12,0,-5,5,81,116*,6
CCCc1ccc2oc(C(=O)NCCN3CCCC(O)C3)c(C)c2c1 (stereo not given),2,-18,-5,33,62*,-34
C=CCOC1COC2C(OCC=C)COC12 (stereo not given),·,7,2,·,·,10
O=C(O)C1CCC2CCCC21 (stereo not given),·,17,·,·,·,8
CCOC(=O)c1c(C)[nH]c(C(=O)OCCOc2ccccc2C)c1C,9,27,24,-29,-48,55*
CCNC(=O)CNC(=O)c1nn(Cc2ccccc2)c(=O)c2ccccc12,-1,14,1,-71*,-76,0
COC[C@H]1CCCN1c1ccc2c(c1)O[C@H](COCc1ccccc1)CN([C@H](C)c1ccccc1)S2(=O)=O,·,17,·,·,·,6
SMILES,HSP90 inh,TWEAK Fn14 block,LMP1 NFkB inh,HSF1 inhib,HSF1 activator,TROY signal inh
CN(C)c1ccc(C(=O)/C=C/c2cccnc2)cc1,-3,29,-41,22,52*,-50
CCCc1nc2sc3ccccc3c(=O)c2c(=O)n1CCOC,-1,·,·,-4,1,·
CCCCn1c(N)c(N(CC(C)C)C(=O)c2cccc(S(=O)(=O)N3CCCCC3)c2)c(=O)[nH]c1=O,·,5,6,-71*,-77,-2
Nc1nc(N)c2cc(Sc3ccc4ccccc4c3)ccc2n1,5,52*,·,-4,4,84*
O=C(C[C@H]1C[C@H](C(=O)N2CCCCC2)[C@@]2(CCc3ccccc3)c3[nH]c4ccc(Cl)cc4c3CCN2C1=O)NCCc1ccccn1,·,69*,20,·,·,63*
CNC(=S)NNC(=O)COc1cccc(C)c1C,-2,-5,-7,-7,9,0
CCCCCCn1c(=O)n2n(c1=O)[C@@H]1CN(S(=O)(=O)c3ccc(C)cc3)C[C@]1(O)[C@@H](OC(=O)NCc1ccco1)C2,·,31,-6,·,·,6
O=[N+]([O-])c1ccc(Sc2cccc3cccnc23)c([N+](=O)[O-])c1,2,64*,-98,-1,33,25
CSc1ccc(C(O)c2ncc(-c3ccc(F)cc3)[nH]2)cc1 (stereo not given),·,-14,·,·,·,-19
COc1cc(/C=C/C(=O)c2ccc(Cl)s2)cc(OC)c1O,4,37,31,129,174*,-20
CCN(c1ccccc1)S(=O)(=O)c1cc(C(=O)Nc2ccc(Br)cc2)ccc1F,1,78*,6,8,23,41
CCOc1ccc(C(=O)NC(=S)N(Cc2ccccc2)Cc2ccccc2)cc1,4,19,50*,-5,0,42
COc1ccc(C2Nc3ccccc3C(=O)N2c2ccccc2)cc1Cn1cc([N+](=O)[O-])cn1 (stereo not given),0,-21,12,6,15,-31
Cc1ccc(NC(=O)/C=C/c2ccc([N+](=O)[O-])s2)cc1,-2,50*,-170,45,40,16
COc1cc(/C=C2/SC(=S)N(Cc3ccccc3)C2=O)cc(Cl)c1O,-4,65*,11,6,-6,51*
CCOC(=O)c1cc(OC)c2cccc(CN3CCC(C)(C(=O)NCCOC)C3)c2c1 (stereo not given),·,-34,·,·,·,4
CSC(=Nc1ccccc1)N=C(SCc1ccccc1)N(C)C,·,80*,-24,·,·,45
COc1ccc(C(CNC(=O)C(C)c2ccc3cc(OC)ccc3c2)N(C)C)cc1 (stereo not given),1,63*,1,2,2,8
COc1ccc(NC(=O)C2CC2)cc1-n1cnnn1,2,-4,-13,-72*,-76,-3
CCOc1ccc(/C=C2\SC(=O)N(CCNC(=O)C3COc4ccccc4O3)C2=O)cc1OC (stereo not given),1,40,4,?,-58,51*
O=C(NCc1nc(-c2ccc(Cl)cc2)no1)c1ccco1,-3,-9,-5,13,56*,-29
O=C(NCCc1c[nH]c2ccccc12)OC1CC2CC1[C@H]1CCCCN1C2=O (stereo not given in full),·,-1,·,·,·,-2
